What all share (design): scale not given: direction of the effect not stated beside the values
Experiment [1] concerns the target Protein translocase subunit SecA (Escherichia coli (strain K12)) (UniProt P10408). Nature of the experiment: Assay to Identify E. coli SecA ATPase Inhibitors. In kind it is functional. The settings on record: 30 µM.
The target in experiment [2] is T1, Ubiquitin-activating enzyme e1, putative (Leishmania donovani (strain BPK282A1)) (UniProt E9BSI1).
T1 sequence (whole entry): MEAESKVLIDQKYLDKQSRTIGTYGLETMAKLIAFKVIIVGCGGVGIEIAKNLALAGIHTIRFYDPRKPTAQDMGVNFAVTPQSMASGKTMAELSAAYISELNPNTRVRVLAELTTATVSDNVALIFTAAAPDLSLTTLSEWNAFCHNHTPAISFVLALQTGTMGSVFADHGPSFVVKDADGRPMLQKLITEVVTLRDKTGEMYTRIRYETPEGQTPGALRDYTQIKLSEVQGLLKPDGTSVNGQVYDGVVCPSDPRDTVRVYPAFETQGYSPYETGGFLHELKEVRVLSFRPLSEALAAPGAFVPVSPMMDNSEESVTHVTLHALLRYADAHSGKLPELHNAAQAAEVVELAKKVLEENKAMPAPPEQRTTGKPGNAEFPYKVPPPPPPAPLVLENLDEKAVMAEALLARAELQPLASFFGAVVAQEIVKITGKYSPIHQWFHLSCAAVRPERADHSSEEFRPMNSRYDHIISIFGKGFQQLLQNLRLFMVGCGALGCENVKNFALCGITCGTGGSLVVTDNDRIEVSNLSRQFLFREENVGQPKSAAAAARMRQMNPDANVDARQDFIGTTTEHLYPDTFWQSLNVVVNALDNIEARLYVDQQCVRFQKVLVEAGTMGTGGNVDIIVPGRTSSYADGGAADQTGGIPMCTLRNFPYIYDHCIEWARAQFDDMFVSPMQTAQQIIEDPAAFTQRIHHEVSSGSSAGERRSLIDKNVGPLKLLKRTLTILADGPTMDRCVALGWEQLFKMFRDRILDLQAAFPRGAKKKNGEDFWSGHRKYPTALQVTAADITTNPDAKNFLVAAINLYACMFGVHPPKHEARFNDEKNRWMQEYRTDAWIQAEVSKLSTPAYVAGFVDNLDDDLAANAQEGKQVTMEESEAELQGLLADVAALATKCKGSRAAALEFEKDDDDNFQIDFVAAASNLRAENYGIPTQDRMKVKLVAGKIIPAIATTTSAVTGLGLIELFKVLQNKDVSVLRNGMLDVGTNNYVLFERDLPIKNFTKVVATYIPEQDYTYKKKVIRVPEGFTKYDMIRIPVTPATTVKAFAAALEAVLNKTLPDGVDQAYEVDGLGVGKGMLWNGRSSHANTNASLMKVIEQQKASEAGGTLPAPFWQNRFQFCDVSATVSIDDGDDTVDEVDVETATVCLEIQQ
Nature of the experiment: Leishmania donovani Ubiquitin Activating Enzyme (LdE1). In kind it is functional. The settings on record: 30 µM.

For experiment [3], the target named is AMP-activated protein kinase, AMPK (Homo sapiens) (UniProt P54646+O43741+P54619+Q9UGJ0+Q9Y478+Q13131+Q9UGI9). Nature of the experiment: AMP-dependent Kinase enzyme assay. An in vitro enzyme assay that detects ADP turnover that is directly proportional to AMPK activity. This uses naive AMPK that is activated during the assay with MK-8722. In kind it is functional. The following applies: 30 µM.

Experiment [4] addresses Sialic acid-binding Ig-like lectin 9 (Homo sapiens) (UniProt Q9Y336). Nature of the experiment: Hs-Siglec9 ALPHAscreen SOP 20170721. The settings on record: 10 µM. A general note: Bead proximity is the source of the signal in Alpha formats.
Another experiment relates to Trypanosoma cruzi. Nature of the experiment: Trypanosoma cruzi phosphomannomutase and mannose-1-phosphate guanylyltransferase assay. In kind it is functional. The following applies: 10 µM.
The target in experiment [5] is T2, Arginase-2, mitochondrial (Homo sapiens) (UniProt P78540).
T2 sequence (whole entry): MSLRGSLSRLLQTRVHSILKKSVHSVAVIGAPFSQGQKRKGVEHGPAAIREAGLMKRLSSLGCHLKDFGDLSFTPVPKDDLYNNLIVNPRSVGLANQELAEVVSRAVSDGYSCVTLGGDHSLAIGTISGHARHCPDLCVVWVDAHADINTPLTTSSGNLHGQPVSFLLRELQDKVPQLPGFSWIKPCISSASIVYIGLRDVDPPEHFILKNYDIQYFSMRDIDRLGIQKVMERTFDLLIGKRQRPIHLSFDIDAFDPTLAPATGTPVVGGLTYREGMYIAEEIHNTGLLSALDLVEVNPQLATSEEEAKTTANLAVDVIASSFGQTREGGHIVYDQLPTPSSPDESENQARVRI
Nature of the experiment: in vitro enzyme assay to detect the production of urea directly proportional to the activity of Arginase II. Also: in the data most compounds retested in dose-response had high values. In kind it is functional. The following applies: 33.3 µM.

The target of experiment [6] is T3, Proteasome subunit beta (Trypanosoma cruzi) (UniProt O96673).
T3 sequence (whole entry): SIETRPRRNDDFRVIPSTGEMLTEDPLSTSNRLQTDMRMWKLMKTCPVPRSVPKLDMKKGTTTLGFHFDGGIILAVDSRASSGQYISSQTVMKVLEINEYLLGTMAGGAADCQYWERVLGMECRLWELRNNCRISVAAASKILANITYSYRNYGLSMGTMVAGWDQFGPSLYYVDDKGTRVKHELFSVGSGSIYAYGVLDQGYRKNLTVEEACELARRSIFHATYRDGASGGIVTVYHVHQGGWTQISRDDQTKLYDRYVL
Nature of the experiment: Trypanosoma cruzi proteasome chymotrypsin-like activity (TcProtChymo) assay. Also: in the data most compounds retested in dose-response had high values. The settings on record: 9.37 µM. In kind it is functional.

For the next experiment, the species on record is Homo sapiens. Nature of the experiment: To identify inhibition of the IFN signalling (Jak-Stat) pathway via expression of an eGFP reporter gene under the control of an IFN-stimulated response element (ISRE) containing MxA promoter. In kind it is functional. The following applies: 30 µM. (In general: A reporter such as luciferase makes a cellular process visible.)

Experiment [7] addresses T4, Tyrosyl-tRNA synthetase, putative (Trypanosoma cruzi (strain CL Brener)) (UniProt Q4DSP6).
T4 sequence (whole entry): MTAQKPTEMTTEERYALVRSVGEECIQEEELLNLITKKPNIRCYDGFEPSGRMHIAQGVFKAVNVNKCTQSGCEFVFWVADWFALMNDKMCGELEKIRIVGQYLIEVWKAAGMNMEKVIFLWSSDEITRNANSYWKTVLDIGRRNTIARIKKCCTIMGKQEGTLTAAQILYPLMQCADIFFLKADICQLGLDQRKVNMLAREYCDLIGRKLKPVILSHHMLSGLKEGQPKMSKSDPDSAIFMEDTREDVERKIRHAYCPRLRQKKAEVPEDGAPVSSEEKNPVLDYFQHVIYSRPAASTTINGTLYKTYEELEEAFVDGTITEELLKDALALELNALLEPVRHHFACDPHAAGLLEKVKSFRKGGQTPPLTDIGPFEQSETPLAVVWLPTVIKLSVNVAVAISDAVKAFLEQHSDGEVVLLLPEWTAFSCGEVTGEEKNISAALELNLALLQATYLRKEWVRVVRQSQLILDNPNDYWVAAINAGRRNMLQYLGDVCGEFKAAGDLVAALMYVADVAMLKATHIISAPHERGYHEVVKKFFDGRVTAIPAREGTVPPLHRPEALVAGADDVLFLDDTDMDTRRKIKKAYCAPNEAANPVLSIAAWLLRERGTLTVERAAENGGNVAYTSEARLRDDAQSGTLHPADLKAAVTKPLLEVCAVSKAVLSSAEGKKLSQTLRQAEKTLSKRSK
Nature of the experiment: Trypanosoma cruzi tyrosyl tRNA synthetase (TcYRS) _High Tyrosine SOP. Also: in the data most compounds retested in dose-response had high values. The settings on record: 30 µM. In kind it is functional.

In experiment [8] the target is T4, Tyrosyl-tRNA synthetase, putative (Trypanosoma cruzi (strain CL Brener)). Nature of the experiment: Trypanosoma cruzi tyrosyl tRNA synthetase (TcYRS) SOP. In kind it is functional. The following applies: 30 µM.
For experiment [9], the target named is Chromo domain-containing protein 1 (Saccharomyces cerevisiae (strain ATCC 204508 / S288c) (Baker's yeast)) (UniProt P32657). Nature of the experiment: ScCHD-1 Enzyme Inhibition Assay. Also: in the data most compounds retested in dose-response had high values. In kind it is functional. The settings on record: 30 µM.
Chromo domain-containing protein 1 (Saccharomyces cerevisiae (strain ATCC 204508 / S288c) (Baker's yeast)), sequence (P32657 whole entry, the tested form may be a part): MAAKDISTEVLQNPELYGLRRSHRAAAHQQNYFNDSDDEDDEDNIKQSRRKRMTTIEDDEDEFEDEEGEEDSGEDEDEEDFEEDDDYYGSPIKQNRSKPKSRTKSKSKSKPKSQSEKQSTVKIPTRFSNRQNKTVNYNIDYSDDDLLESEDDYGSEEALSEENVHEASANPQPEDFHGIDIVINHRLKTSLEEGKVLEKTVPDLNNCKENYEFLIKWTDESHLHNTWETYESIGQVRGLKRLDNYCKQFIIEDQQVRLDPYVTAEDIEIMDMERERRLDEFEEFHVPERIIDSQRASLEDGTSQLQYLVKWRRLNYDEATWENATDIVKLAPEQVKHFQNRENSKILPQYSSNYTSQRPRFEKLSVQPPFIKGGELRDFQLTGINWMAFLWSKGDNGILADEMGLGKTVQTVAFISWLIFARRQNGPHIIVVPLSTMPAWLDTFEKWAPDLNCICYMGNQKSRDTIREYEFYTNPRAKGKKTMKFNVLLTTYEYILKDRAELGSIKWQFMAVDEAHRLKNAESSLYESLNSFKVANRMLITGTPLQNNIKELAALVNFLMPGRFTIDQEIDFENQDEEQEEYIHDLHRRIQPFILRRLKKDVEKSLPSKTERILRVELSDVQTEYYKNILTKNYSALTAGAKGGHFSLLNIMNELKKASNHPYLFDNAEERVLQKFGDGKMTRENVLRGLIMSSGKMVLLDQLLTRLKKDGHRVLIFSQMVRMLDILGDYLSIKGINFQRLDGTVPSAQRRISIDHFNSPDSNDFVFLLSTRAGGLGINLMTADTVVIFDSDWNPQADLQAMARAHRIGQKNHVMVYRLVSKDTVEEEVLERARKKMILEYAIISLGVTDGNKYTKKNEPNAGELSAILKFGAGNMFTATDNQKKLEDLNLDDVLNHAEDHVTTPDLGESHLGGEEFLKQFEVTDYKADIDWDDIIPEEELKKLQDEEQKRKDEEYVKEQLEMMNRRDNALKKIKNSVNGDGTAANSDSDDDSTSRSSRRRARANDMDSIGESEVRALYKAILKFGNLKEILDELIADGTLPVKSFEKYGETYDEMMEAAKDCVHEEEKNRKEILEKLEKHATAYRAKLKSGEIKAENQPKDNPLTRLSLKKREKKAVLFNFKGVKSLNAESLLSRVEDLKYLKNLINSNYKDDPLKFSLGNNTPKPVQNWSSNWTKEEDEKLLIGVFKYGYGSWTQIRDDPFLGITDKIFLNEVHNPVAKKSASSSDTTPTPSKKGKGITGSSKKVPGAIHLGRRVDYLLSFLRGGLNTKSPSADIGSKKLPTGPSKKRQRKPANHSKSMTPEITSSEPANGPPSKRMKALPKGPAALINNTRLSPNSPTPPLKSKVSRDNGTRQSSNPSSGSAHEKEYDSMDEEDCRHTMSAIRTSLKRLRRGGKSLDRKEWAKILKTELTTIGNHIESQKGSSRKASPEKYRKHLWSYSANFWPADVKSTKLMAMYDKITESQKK

This passage reports Percent Effect results from ChEMBL document CHEMBL3988442, “University of Dundee, Small-Polar-MMV Screening Library” (2021).

For some of these results: Results with a measured potency or affinity are listed apart.

Protein translocase subunit SecA (Escherichia coli (strain K12)), sequence (P10408 whole entry): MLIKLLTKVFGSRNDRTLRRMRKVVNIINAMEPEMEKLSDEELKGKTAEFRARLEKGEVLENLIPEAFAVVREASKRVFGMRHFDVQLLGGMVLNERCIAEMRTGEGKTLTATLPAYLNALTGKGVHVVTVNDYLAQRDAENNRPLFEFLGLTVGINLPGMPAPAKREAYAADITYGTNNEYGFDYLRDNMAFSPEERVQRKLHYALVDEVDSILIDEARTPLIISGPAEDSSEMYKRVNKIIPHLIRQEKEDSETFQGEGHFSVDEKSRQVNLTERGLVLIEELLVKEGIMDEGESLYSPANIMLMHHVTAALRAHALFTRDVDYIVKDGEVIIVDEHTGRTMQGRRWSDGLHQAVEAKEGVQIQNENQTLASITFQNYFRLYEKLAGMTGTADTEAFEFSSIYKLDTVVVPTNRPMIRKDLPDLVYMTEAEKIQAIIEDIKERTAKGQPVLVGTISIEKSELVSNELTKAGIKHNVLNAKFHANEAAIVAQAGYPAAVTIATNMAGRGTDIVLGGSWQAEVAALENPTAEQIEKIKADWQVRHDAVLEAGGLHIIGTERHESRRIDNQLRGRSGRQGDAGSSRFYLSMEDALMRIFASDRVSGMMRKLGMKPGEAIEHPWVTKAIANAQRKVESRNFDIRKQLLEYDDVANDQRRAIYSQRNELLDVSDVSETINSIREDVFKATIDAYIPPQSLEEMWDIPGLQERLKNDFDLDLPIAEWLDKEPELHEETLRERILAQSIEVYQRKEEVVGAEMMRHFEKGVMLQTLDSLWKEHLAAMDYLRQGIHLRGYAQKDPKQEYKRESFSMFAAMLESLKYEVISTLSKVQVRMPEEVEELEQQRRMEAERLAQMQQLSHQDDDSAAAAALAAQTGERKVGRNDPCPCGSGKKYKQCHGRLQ
Sialic acid-binding Ig-like lectin 9 (Homo sapiens), sequence (Q9Y336 whole entry): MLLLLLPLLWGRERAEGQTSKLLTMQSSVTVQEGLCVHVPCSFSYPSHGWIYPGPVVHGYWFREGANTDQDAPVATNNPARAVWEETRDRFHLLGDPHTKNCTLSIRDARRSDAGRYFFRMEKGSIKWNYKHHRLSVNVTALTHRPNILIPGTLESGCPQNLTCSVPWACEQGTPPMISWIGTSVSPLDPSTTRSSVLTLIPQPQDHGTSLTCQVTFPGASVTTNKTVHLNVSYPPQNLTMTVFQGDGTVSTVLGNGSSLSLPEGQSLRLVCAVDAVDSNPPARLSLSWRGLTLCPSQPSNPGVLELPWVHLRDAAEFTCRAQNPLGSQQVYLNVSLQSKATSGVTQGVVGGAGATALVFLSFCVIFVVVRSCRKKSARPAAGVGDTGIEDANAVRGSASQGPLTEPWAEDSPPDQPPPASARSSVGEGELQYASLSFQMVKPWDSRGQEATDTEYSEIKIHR

On to `Cc1nc(C)n(C2CCCN(C(=O)c3csnn3)C2)n1` (stereo unspecified), for which the Percent Effect in experiment [1] is -2.6%; in [2] it was 21.6%; in experiment [3], -13%; in experiment [4], -1.58%; in the experiment on Trypanosoma cruzi, -2.92%; in [5], -7.21%. Also, the Percent Effect was 16.2% in experiment [6]; 15.5% in the experiment filed under Homo sapiens; 4.43% in [7]; 18.5% in experiment [8]; -4.56% in [9].
Regarding `c1ccc(C[C@H]2CN(Cc3nccs3)CC[C@H]2OCC2CC2)cc1`, the Percent Effect is -4.65% in experiment [1]; 2.67% in experiment [2]; 3.57% in [3]; 3.38% in experiment [4]; -0.591% in the experiment with Trypanosoma cruzi; -2.56% in experiment [5]. The Percent Effect is 4.32% in experiment [6]; 21.5% in the experiment filed under Homo sapiens; 3.19% in [7]; 11.5% in experiment [8]; -3.05% in experiment [9].
Turning to `CC(C)n1cc(CN2CCCN(C(=O)c3cc(Cl)c[nH]3)CC2)cn1`, the Percent Effect is -2.91% in [1]; 10.8% in experiment [2]; -4.13% in experiment [3]; 15.8% in experiment [4]; 1.23% in the experiment with Trypanosoma cruzi; -4.41% in [5]. In addition, the Percent Effect in experiment [6] is 0.36%; in the experiment listed under Homo sapiens, 15.2%; in [7] it was 2.46%; in [8], 13.6%; in experiment [9], -8.52%.
With `CC(C)c1noc(C(C)N2CCN(Cc3ccco3)CC2)n1` (stereo unspecified), the Percent Effect in experiment [1] is -1.82%; in [2] it was -7.89%; in experiment [3], -0.515%; in [4], 3.05%; in the experiment with Trypanosoma cruzi, 7.19%; in [5] it was -3.24%. Further, the Percent Effect was 2.45% in [6]; -1.85% in the experiment listed under Homo sapiens; 1.48% in experiment [7]; 1.24% in experiment [8]; 0.33% in [9].
In the case of `CC(C)Nc1nc(N2CCOCC2)nc2c1CN(CC(=O)N(C)C)CC2`, the Percent Effect is -9.2% in [1]; 0% in experiment [2]; 6.79% in experiment [3]; -0.0149% in experiment [4]; -0.591% in the experiment on Trypanosoma cruzi; 1.17% in experiment [5]. Besides, the Percent Effect in experiment [6] is -5.37%; in the experiment listed under Homo sapiens, 15.8%; in experiment [7] it was -1.06%; in experiment [8] it was -3.85%; in experiment [9] it was -5.05%.
Take `Cc1nc(C2CCCN(C(=O)c3cccc(S(C)(=O)=O)c3)C2)no1` (stereo unspecified): the Percent Effect in experiment [1] was -1.36%; in experiment [2], -1.27%; in experiment [3], 5.98%; in experiment [4] it was 4.04%; in the experiment on Trypanosoma cruzi, -1.95%; in [5], 7.96%. Besides, the Percent Effect was 12.3% in experiment [6]; -20.9% in the experiment listed under Homo sapiens; 0% in experiment [7]; 0% in experiment [8]; 3.1% in [9].
Consider `CC(C)C(C(=O)N1CCC(Nc2cccnn2)CC1)n1cncn1` (stereo unspecified), for which the Percent Effect in experiment [1] was -0.999%; in experiment [2], -2.7%; in experiment [3], -4.26%; in [4] it was 1.29%; in the experiment with Trypanosoma cruzi it was -6.51%; in experiment [5], 1.2%. Further, the Percent Effect in experiment [6] was 5.59%; in the experiment listed under Homo sapiens it was 9.97%; in experiment [7], 0.493%; in experiment [8], -1.24%; in experiment [9] it was -1.75%.
For the compound `c1cc(CN2CCN(Cc3cscn3)CC2)cs1`, the Percent Effect in experiment [1] is -1.31%; in experiment [2], 10.4%; in experiment [3], 3.68%; in [4], -2.63%; in the experiment with Trypanosoma cruzi it was -2.25%; in experiment [5], 4%. Moreover, the Percent Effect in experiment [6] is 2.67%; in the experiment listed under Homo sapiens it was 29.1%; in [7], 2.86%; in experiment [8], 2.35%; in [9] it was -6.18%.
Turning to `CCCC(=O)Nc1sc(C(=O)OCC)c(C)c1C#N`, the Percent Effect was 0.0516% in [1]; 7.79% in experiment [2]; 24.2% in experiment [3]; -8.77% in experiment [4]; -5.42% in the experiment on Trypanosoma cruzi; 8.39% in [5]. In addition, the Percent Effect is 10.4% in experiment [6]; -0.547% in the experiment listed under Homo sapiens; 1.06% in [7]; 16.7% in experiment [8]; -3.68% in [9].
`COCc1nc(N(C)C)ncc1C(=O)Nc1ccn(C)n1`: the Percent Effect is -6.73% in experiment [1]; 12% in experiment [2]; -5.52% in experiment [3]; 4.28% in [4]; 1.38% in the experiment on Trypanosoma cruzi; -7.22% in experiment [5]. For the same compound, the Percent Effect in experiment [6] was 5.36%; in the experiment filed under Homo sapiens, 0.526%; in experiment [7], 4.23%; in experiment [8] it was 10.3%; in experiment [9] it was -10.2%.
On to `c1ncn(CC2CCCCN2Cc2csc(C3CCCC3)n2)n1` (stereo unspecified), for which the Percent Effect was -2.71% in experiment [1]; -5.2% in experiment [2]; -0.0278% in experiment [3]; 1.89% in [4]; 9.55% in the experiment on Trypanosoma cruzi; -1.42% in experiment [5]. For the same compound, the Percent Effect in experiment [6] was found to be 6.93%; in the experiment listed under Homo sapiens, 11.4%; in experiment [7], 10.7%; in [8], 19.5%; in experiment [9] it was 66.7%.
